According to publication PMC5540273 (PLoS ONE, 2017):
Where two headings read alike, the source gives them in different places.

Experiments:
FYN = settings: concentration: 1 μM,replicates: in singlicate; n = 1
GAK = settings: concentration: 1 μM,replicates: in singlicate; n = 1
GCN2(Kin.Dom.2,S808G) = tested on: T1, GCN2(Kin.Dom.2,S808G); settings: concentration: 1 μM,replicates: in singlicate; n = 1
T1 construct: gene EIF2AK4

GRK1 = settings: concentration: 1 μM,replicates: in singlicate; n = 1
GRK2 = tested on: T2, GRK2; settings: concentration: 1 μM,replicates: in singlicate; n = 1
T2 construct: gene ADRBK1

GRK3 = tested on: T3, GRK3; settings: concentration: 1 μM,replicates: in singlicate; n = 1
T3 construct: gene ADRBK2

GRK4 = settings: concentration: 1 μM,replicates: in singlicate; n = 1
GRK7 = settings: concentration: 1 μM,replicates: in singlicate; n = 1
GSK3A = settings: concentration: 1 μM,replicates: in singlicate; n = 1
GSK3B = settings: n = 1
[1] = concentration: 1 μM,replicates: in singlicate
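Also: KINOMEscan kinase panel screen.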

Q: Which results are given for `C[C@@H](Oc1cc(-n2cnc3ccc(-c4ccncc4)cc32)sc1C(N)=O)c1ccccc1Cl` [GSK483724]?
A: %Inh (FYN): 44%; %Inh (GAK): 49%; %Inh (GCN2(Kin.Dom.2,S808G)): 0%; %Inh (GRK1): 53%; %Inh (GRK2): 7%; %Inh (GRK3): 32%; %Inh (GRK4): 21%; %Inh (GRK7): 0%; %Inh (GSK3A): 76%; %Inh (GSK3B; [1]): 15%

Q: What does the source list for `Cn1ccc2ncnc(Oc3ccc(NC(=O)Nc4cc(C(C)(C)C)on4)c(Cl)c3)c21`?
A: %Inh (FYN): 35%; %Inh (GAK): 13%; %Inh (GCN2(Kin.Dom.2,S808G)): 0%; %Inh (GRK1): 16%; %Inh (GRK2): 62%; %Inh (GRK3): 1%; %Inh (GRK4): 0%; %Inh (GRK7): 8%; %Inh (GSK3A): 0%; %Inh (GSK3B; [1]): 0%

Q: How did the “%Inh” value (FYN) turn out when `COc1cccc(CNC(=O)NC2CCN(c3ccnc(Nc4cc(OC)c(OC)c(OC)c4)n3)C2)c1` (centres unmarked) [GSK1379765] was run?
A: 12%

Q: What about the “%Inh” value (GAK) of the same compound?
A: 0%

Q: What about the “%Inh” value (GCN2(Kin.Dom.2,S808G)) of the same compound?
A: 0%

Q: What about the “%Inh” value (GRK1) of the same compound?
A: 0%

Q: And the “%Inh” value (GRK2)?
A: 0%

Q: And the “%Inh” value (GRK3)?
A: 19%

Q: What about the “%Inh” value (GRK4) of the same compound?
A: 74%

Q: What about the “%Inh” value (GRK7) of the same compound?
A: 0%

Q: What about the “%Inh” value (GSK3A) of the same compound?
A: 0%

Q: And the “%Inh” value (GSK3B; [1])?
A: 7%

Q: With `CS(=O)(=O)c1cccc(CNc2nc(Nc3ccc4c(c3)[C@@H]3C[C@@H]4CNC3=O)ncc2C(F)(F)F)c1` as the compound, how does the “%Inh” value (FYN) read?
A: 0%

Q: And the “%Inh” value (GAK)?
A: 26%

Q: And the “%Inh” value (GCN2(Kin.Dom.2,S808G))?
A: 57%

Q: What about the “%Inh” value (GRK1) of the same compound?
A: 28%

Q: What about the “%Inh” value (GRK2) of the same compound?
A: 0%

Q: What about the “%Inh” value (GRK3) of the same compound?
A: 0%

Q: And the “%Inh” value (GRK4)?
A: 27%

Q: What about the “%Inh” value (GRK7) of the same compound?
A: 0%

Q: What about the “%Inh” value (GSK3A) of the same compound?
A: 74%

Q: And the “%Inh” value (GSK3B; [1])?
A: 0%

Q: How did the “%Inh” value (FYN) turn out when `COc1ccc(Nc2nccc(N3CCC(NC(=O)c4cccc(C#N)c4)C3)n2)cc1` (centres unmarked) [GSK1379730] was run?
A: 0%

Q: And the “%Inh” value (GAK)?
A: 0%

Q: What about the “%Inh” value (GCN2(Kin.Dom.2,S808G)) of the same compound?
A: 2%

Q: And the “%Inh” value (GRK1)?
A: 0%

Q: And the “%Inh” value (GRK2)?
A: 3%

Q: What about the “%Inh” value (GRK3) of the same compound?
A: 8%

Q: And the “%Inh” value (GRK4)?
A: 0%

Q: What about the “%Inh” value (GRK7) of the same compound?
A: 0%

Q: And the “%Inh” value (GSK3A)?
A: 0%

Q: What about the “%Inh” value (GSK3B; [1]) of the same compound?
A: 13%

Q: Which results are given for `C[C@@H](Oc1cc(-n2cnc3cc(-c4cnn(C)c4)ccc32)sc1C(N)=O)c1ccccc1Cl` [GSK580432]?
A: %Inh (FYN): 47%; %Inh (GAK): 95.3%; %Inh (GCN2(Kin.Dom.2,S808G)): 99.2%; %Inh (GRK1): 4%; %Inh (GRK2): 38%; %Inh (GRK3): 0%; %Inh (GRK4): 85%; %Inh (GRK7): 0%; %Inh (GSK3A): 0%; %Inh (GSK3B; [1]): 0%

Q: With `O=c1[nH]cc(-c2ccc(O)cc2)c2sc(-c3ccncc3)cc12` [GSK1033723] as the compound, how does the “%Inh” value (FYN) read?
A: 21%

Q: What about the “%Inh” value (GAK) of the same compound?
A: 16%

Q: And the “%Inh” value (GCN2(Kin.Dom.2,S808G))?
A: 6%

Q: And the “%Inh” value (GRK1)?
A: 0%

Q: What about the “%Inh” value (GRK2) of the same compound?
A: 0%

Q: What about the “%Inh” value (GRK3) of the same compound?
A: 0%

Q: What about the “%Inh” value (GRK4) of the same compound?
A: 0%

Q: And the “%Inh” value (GRK7)?
A: 0%

Q: What about the “%Inh” value (GSK3A) of the same compound?
A: 63%

Q: And the “%Inh” value (GSK3B; [1])?
A: 22%

Q: How did the “%Inh” value (FYN) turn out when `Cl.Nc1n[nH]c2cc(-c3ccccn3)ccc12` [GSK2189892] was run?
A: 0%

Q: And the “%Inh” value (GAK)?
A: 0%

Q: And the “%Inh” value (GCN2(Kin.Dom.2,S808G))?
A: 0%

Q: What about the “%Inh” value (GRK1) of the same compound?
A: 0%

Q: And the “%Inh” value (GRK2)?
A: 0%

Q: And the “%Inh” value (GRK3)?
A: 0%

Q: What about the “%Inh” value (GRK4) of the same compound?
A: 0%

Q: And the “%Inh” value (GRK7)?
A: 0%

Q: And the “%Inh” value (GSK3A)?
A: 4%

Q: And the “%Inh” value (GSK3B; [1])?
A: 0%

Q: Which “%Inh” value (FYN) does the source give for `CC(C)S(=O)(=O)N1CCN(Cc2ccc3c(c2)nc(NC(=O)c2ccsc2)n3C[C@H](O)c2ccccc2)CC1` [GW635815] here?
A: 73%

Q: What about the “%Inh” value (GAK) of the same compound?
A: 0%

Q: And the “%Inh” value (GCN2(Kin.Dom.2,S808G))?
A: 10%

Q: What about the “%Inh” value (GRK1) of the same compound?
A: 35%

Q: And the “%Inh” value (GRK2)?
A: 0%

Q: And the “%Inh” value (GRK3)?
A: 8%

Q: What about the “%Inh” value (GRK4) of the same compound?
A: 7%

Q: What about the “%Inh” value (GRK7) of the same compound?
A: 10%

Q: And the “%Inh” value (GSK3A)?
A: 2%

Q: And the “%Inh” value (GSK3B; [1])?
A: 0%

Q: What does the source list for `O=C(Nc1cccc(C(F)(F)F)c1)c1cccc(Oc2ccc3nccn3n2)c1`?
A: %Inh (FYN): 62%; %Inh (GAK): 0%; %Inh (GCN2(Kin.Dom.2,S808G)): 0%; %Inh (GRK1): 9%; %Inh (GRK2): 0%; %Inh (GRK3): 35%; %Inh (GRK4): 10%; %Inh (GRK7): 0%; %Inh (GSK3A): 0%; %Inh (GSK3B; [1]): 2%

Q: Which “%Inh” value (FYN) does the source give for `Cn1ccc2ncnc(Oc3ccc(NC(=O)Nc4cncc(C(F)(F)F)c4)c(Cl)c3)c21` here?
A: 0%

Q: And the “%Inh” value (GAK)?
A: 0%

Q: And the “%Inh” value (GCN2(Kin.Dom.2,S808G))?
A: 0%

Q: And the “%Inh” value (GRK1)?
A: 4%

Q: What about the “%Inh” value (GRK2) of the same compound?
A: 0%

Q: What about the “%Inh” value (GRK3) of the same compound?
A: 0%

Q: What about the “%Inh” value (GRK4) of the same compound?
A: 11%

Q: What about the “%Inh” value (GRK7) of the same compound?
A: 0%

Q: And the “%Inh” value (GSK3A)?
A: 0%

Q: What about the “%Inh” value (GSK3B; [1]) of the same compound?
A: 0%

Q: For `COc1cc(Nc2nccc(N3CCC(NC(=O)c4cccc(C#N)c4)C3)n2)cc(OC)c1OC` (centres unmarked) [GSK1379751], which “%Inh” value (FYN) is on record?
A: 0%

Q: What about the “%Inh” value (GAK) of the same compound?
A: 47%

Q: And the “%Inh” value (GCN2(Kin.Dom.2,S808G))?
A: 9%

Q: What about the “%Inh” value (GRK1) of the same compound?
A: 0%

Q: And the “%Inh” value (GRK2)?
A: 0%

Q: And the “%Inh” value (GRK3)?
A: 33%

Q: And the “%Inh” value (GRK4)?
A: 0%

Q: What about the “%Inh” value (GRK7) of the same compound?
A: 0%

Q: And the “%Inh” value (GSK3A)?
A: 0%

Q: And the “%Inh” value (GSK3B; [1])?
A: 5%

Q: With `Nc1nccc(-c2ccc3c(N)n[nH]c3c2)n1` [GSK1034945] as the compound, how does the “%Inh” value (FYN) read?
A: 32%

Q: And the “%Inh” value (GAK)?
A: 15%

Q: What about the “%Inh” value (GCN2(Kin.Dom.2,S808G)) of the same compound?
A: 0%

Q: And the “%Inh” value (GRK1)?
A: 100%

Q: What about the “%Inh” value (GRK2) of the same compound?
A: 0%

Q: What about the “%Inh” value (GRK3) of the same compound?
A: 40%

Q: And the “%Inh” value (GRK4)?
A: 52%

Q: What about the “%Inh” value (GRK7) of the same compound?
A: 0%

Q: And the “%Inh” value (GSK3A)?
A: 0%

Q: And the “%Inh” value (GSK3B; [1])?
A: 19%

Q: For `COc1cc2c(Nc3ccc(NC(=O)c4ccccc4)cc3)ncnc2cc1OCCCN1CCOCC1` [GSK301329], which “%Inh” value (FYN) is on record?
A: 49%

Q: What about the “%Inh” value (GAK) of the same compound?
A: 0%

Q: And the “%Inh” value (GCN2(Kin.Dom.2,S808G))?
A: 4%

Q: And the “%Inh” value (GRK1)?
A: 10%

Q: And the “%Inh” value (GRK2)?
A: 0%

Q: What about the “%Inh” value (GRK3) of the same compound?
A: 0%

Q: And the “%Inh” value (GRK4)?
A: 12%

Q: What about the “%Inh” value (GRK7) of the same compound?
A: 0%

Q: And the “%Inh” value (GSK3A)?
A: 0%

Q: What about the “%Inh” value (GSK3B; [1]) of the same compound?
A: 11%

Q: Which results are given for `CCN1CCN(CCCC(=O)Nc2n[nH]c3nc(-c4ccc(O)cc4)c(Br)cc23)CC1` [SB-731579]?
A: %Inh (FYN): 4%; %Inh (GAK): 0%; %Inh (GCN2(Kin.Dom.2,S808G)): 0%; %Inh (GRK1): 0%; %Inh (GRK2): 0%; %Inh (GRK3): 25%; %Inh (GRK4): 21%; %Inh (GRK7): 0%; %Inh (GSK3A): 99.5%; %Inh (GSK3B; 1 µM): 98.5%

Q: Which results are given for `O=C1NCCc2[nH]c(-c3ccncc3)cc21`?
A: %Inh (FYN): 0%; %Inh (GAK): 5%; %Inh (GCN2(Kin.Dom.2,S808G)): 0%; %Inh (GRK1): 14%; %Inh (GRK2): 25%; %Inh (GRK3): 36%; %Inh (GRK4): 3%; %Inh (GRK7): 27%; %Inh (GSK3A): 88%; %Inh (GSK3B; [1]): 54%

Q: Which results are given for `O=C(Nc1cccc(Oc2ccc3nccn3n2)c1)Nc1cccc(C(F)(F)F)c1`?
A: %Inh (FYN): 31%; %Inh (GAK): 4%; %Inh (GCN2(Kin.Dom.2,S808G)): 27%; %Inh (GRK1): 0%; %Inh (GRK2): 0%; %Inh (GRK3): 0%; %Inh (GRK4): 1%; %Inh (GRK7): 0%; %Inh (GSK3A): 0%; %Inh (GSK3B; [1]): 0%
